High-throughput results (PubChem)
mHTT-CaM PPI inh: disrupts binding of mutant huntingtin to calmodulin; actives 3.6% (n = 190,000); P42858; AID 1671202; AlphaScreen His-mHTT/GST-CaM binding, luminescence; inhibition, % at 15 µM
Pf apPOL block: Pf-apPOL DNA polymerase inhibition | Recombinant Pf-apPOL, molecular beacon fluorescence, 1.5 h | inhibition, % at 10 µM | actives 0.25% (n = 210,000) | AID 1794808
Large screens that a line does not name were inactive. This is a sample that favours compounds with a hit; in the whole collection about 3.5% have one here. Rule as the data show it: active = inhibition above about 50%; inactive = the rest.

CCC(C(=O)N1CCc2cn(CCOC)c3cccc(c23)C1)c1ccccc1 (stereo not drawn)	mHTT-CaM PPI inh 63
O=C(Nc1cccc(-c2nc3ccccc3o2)c1)c1cccnc1Cl	Pf apPOL block 73.9
COc1cccc(CNC(=O)CN(C)S(=O)(=O)c2ccc3[nH]c4c(c3c2)CCCC4)c1	none
O=C1c2ccccc2C(=O)N1c1ccc(N2C(=O)c3ccccc3C2=O)c(Cl)c1	none
COc1cc(/C=C/c2nc(-c3ccccc3O)n(-c3ccccc3)n2)ccc1O	mHTT-CaM PPI inh 88
CCCc1cc(C2CCCN2C(=O)Cc2ccccc2OC)no1 (stereo not drawn)	none
COCCC(=O)N1CCC(n2c(-c3ccoc3)nc3cccnc32)C1 (stereo not drawn)	none
O=C1C=CC(=NS(=O)(=O)c2ccc(F)cc2)c2ccccc21	mHTT-CaM PPI inh 100
O=S(=O)(NCc1cccnc1)c1ccc2[nH]c3c(c2c1)CCCC3	none
Cn1cc(C(=O)Nc2cccc(NS(C)(=O)=O)c2)nn1	none
CC(C)CC(=O)N1CCc2cn(CC(C)C)c3cccc(c23)C1	none
COc1ccc(S(=O)(=O)CC(=O)Nc2nnc(-c3cc(C)oc3C)o2)cc1	mHTT-CaM PPI inh 57
Cc1cc(C)n(-c2cccc(F)c2)c(=O)c1C(N)=O	none
CCN(CC)C(=O)c1nc(N2CCCCC2)c2c(C)cc(C)nc2n1	none
CCN(CCCNC(=O)c1cc2cc3ccc(Cl)cc3nc2o1)c1ccccc1	none
O=C(Nc1cccc(-c2nc3ccccc3[nH]2)c1)c1ccc(Br)o1	Pf apPOL block 102
COc1ccc(C2=NC3(CCN(C(C)=O)CC3)NC(c3cc(Cl)ccc3O)C2)cc1 (stereo not drawn)	mHTT-CaM PPI inh 98.7
CCC(=O)N(C)CC(=O)N1N=C(c2ccccc2Cl)CC1c1ccccc1Cl (stereo not drawn)	mHTT-CaM PPI inh 59.7
COc1cccc(C(=O)N2CCn3cnnc3C2)c1OC	none
COc1ccc(NC(NC(=O)c2ccc([N+](=O)[O-])cc2)C(Cl)(Cl)Cl)cc1 (stereo not drawn)	mHTT-CaM PPI inh 53.0
CC(C)Cn1cc2c3c(cccc31)CN(C(=O)Cc1cccs1)CC2	mHTT-CaM PPI inh 63.9
CC1=NN(c2cccc(Cl)c2)C(=O)/C1=C/c1ccc(Br)c([N+](=O)[O-])c1	mHTT-CaM PPI inh 81.0
CC1=NN(c2ccc(C)c(C)c2)C(=O)/C1=C/c1ccc(N(C)C)c([N+](=O)[O-])c1	none
COc1ccccc1C(=O)Nc1cccc(-c2nc3ncccc3o2)c1	mHTT-CaM PPI inh 58
O=C(CN1CCN(C(=O)c2ccc3c(c2)OCO3)CC1)c1cccs1	none
CCCCC(=O)NC(/C=C/c1ccccc1)c1cc([N+](=O)[O-])c2cccnc2c1O (stereo not drawn)	none
COc1ccc(-c2[nH]ncc2-c2ccc(Cl)cc2)c(O)c1	mHTT-CaM PPI inh 69
Cc1ccccc1CNC(=O)C1(C)CCCN(S(=O)(=O)c2ccc(F)c(Cl)c2)C1 (stereo not drawn)	mHTT-CaM PPI inh 84
CC1(C)C2CCC1(C)C(OCC(O)CN1CCN(Cc3ccc(Cl)cc3)CC1)C2 (stereo not drawn)	mHTT-CaM PPI inh 100
O=C(Nc1ccccc1[N+](=O)[O-])c1ccc(Cl)c(S(=O)(=O)NCc2ccco2)c1	Pf apPOL block 53.6
Cc1cc2ncn(CC(O)COc3c(C)cccc3C)c2cc1C (stereo not drawn)	none
CN(CC(=O)NCc1ccco1)S(=O)(=O)c1ccc2[nH]c3c(c2c1)CCCC3	none
COc1ccc(C2C(C(C)=O)=C(O)C(=O)N2c2cccc(Br)c2)cc1 (stereo not drawn)	none
CCCC(=O)N1CCc2cn(CC(C)C)c3cccc(c23)C1	mHTT-CaM PPI inh 52.7
COc1cc(OC)c2ccc(=O)oc2c1C(CC(=O)N1CCCCC1)c1ccc2c(c1)OCO2 (stereo not drawn)	none
Cc1ccnc(Nc2ccc(NCCNC(=O)c3c(F)cccc3F)nn2)c1	mHTT-CaM PPI inh 100
O=c1[nH]c(CNC2CC2)nc2sc3c(c12)CCN(Cc1ccccc1)C3	none
Brc1ccc2[nH]c3c(c2c1)CCCCC3	mHTT-CaM PPI inh 52.7 (no result: Pf apPOL block)
COCCn1cc2c3c(cccc31)CN(C(=O)c1ccccc1)CC2	none
CC(C(=O)Nc1nc2ccccc2s1)N1C(=O)c2ccccc2C1=O (stereo not drawn)	none
N#C/C(=C\c1ccc(I)o1)c1ccc(F)cc1	none
Cc1ccc(NC(=O)Cn2[nH]c3c(cnc4ccc(Cl)cc43)c2=O)cc1	none
COc1ccc(-c2nc3s/c(=C\c4ccccc4Br)c(=O)n3n2)cc1	none
O=C(Nc1ccc(F)cc1F)N1CCCC1c1nc(-c2ccc(F)cc2F)no1 (stereo not drawn)	none
CC(=O)N1CCc2cc(N3CC(C(=O)NCC(C)C)CC3=O)ccc21 (stereo not drawn)	none
O=[N+]([O-])c1ccc(S(=O)(=O)/C=C/C=C/N2CCCCC2)cc1	mHTT-CaM PPI inh 93
COC[C@H]1CCCN1c1ccc2c(c1)O[C@H](COCc1ccccc1)CN([C@@H](C)c1ccccc1)S2(=O)=O	none
O=C(NCc1ccco1)c1coc(NC(=O)C2CC2)n1	none
COc1cccc(C2C3=C(Nc4ncnn42)c2ccccc2OC3c2ccccc2F)c1 (stereo not drawn)	none
COc1ccc(N=Cc2ccc(Oc3ccc([N+](=O)[O-])cc3[N+](=O)[O-])c(OC)c2)cc1	none
CCCn1ccc2oc(C)c(C(=O)N3CCN(c4cccc(C)c4)CC3)c2c1=O	mHTT-CaM PPI inh 67
CN(C)S(=O)(=O)N1CCN(Cc2nc3ccccc3[nH]2)CC1	none
Cc1ccc(Cl)cc1N(C)C(=O)C1CCN(c2cc(=O)n(C)c(=O)n2C)CC1	mHTT-CaM PPI inh 50
COc1ccc(-n2nc(C(=O)N3CCCCC3C)c3ccccc3c2=O)c(OC)c1 (stereo not drawn)	none
CC(=O)NC(CCS(C)(=O)=O)C(=O)Nc1ccc(F)c(F)c1 (stereo not drawn)	none
COc1ccc(-n2cc(C(=O)N3CCN(c4ccccc4F)CC3)c3ccccc3c2=O)cc1	none
CCCn1c(C(=O)N2CCN(C(C)=O)CC2)cc2sc(Br)cc21	mHTT-CaM PPI inh 54
COCC(=O)NCCc1ccc(OC)c(OC)c1	Pf apPOL block 98.3
O=C1CC(c2ccccc2Cl)CC2=C1C(c1cccnc1)Nc1ccccc1N2 (stereo not drawn)	none
Cc1cc(C)c(S(=O)(=O)N2CCCC2=O)c(C)c1	none
O=c1oc2c(Br)c(O)c(Br)cc2s1	none
COc1cc(C(=O)O/N=C2\CCSc3ccccc32)cc(OC)c1OC	none
O=C(CN1CCN(C2c3ccccc3-c3ccccc32)CC1)Nc1ccc(F)cc1	none
CCN1C(=O)Cc2cc(C(=O)NCc3cccc(C)c3)ccc21	none
COc1ccc(NC(=O)C2CCN(c3cc(N4CCCC4)ncn3)CC2)cc1OC	none
CCOc1ccccc1C1CC(c2ccc(Br)cc2)Nc2nc(N)nn21 (stereo not drawn)	mHTT-CaM PPI inh 99
Clc1ccc(C2CC(c3cccs3)Nc3ncnn32)cc1 (stereo not drawn)	none
CC(C)C(=O)Nc1cccnc1N(C)C	none
CC(=O)N1CCCc2ccc(NC(=O)C(=O)Nc3ccccc3[N+](=O)[O-])cc21	none
O=C(/C=C/c1ccccc1)NC(NC1CCCCC1)C(Cl)(Cl)Cl (stereo not drawn)	Pf apPOL block 112
Cc1ccc(N2N=NC3C(=O)N(c4ccccc4)C(=O)C32)cc1C (stereo not drawn)	none
CCCNC(=O)c1cncc(-c2c(C)cccc2C)c1	none
COc1ccc(CC(=O)Nc2c3c(nn2-c2ccc(OC)cc2)CSC3)cc1	none
COc1cc(C=C2SC(=S)N(C(CC(=O)O)C(=O)O)C2=O)cc(OC)c1OC (stereo not drawn)	none
O=C(Nc1cnc(N2CCCCC2)nc1)c1ccc(Br)o1	none
